The results in this text go back to paper PMC7862700, “An all-to-all approach to the identification of sequence-specific readers for epigenetic DNA modifications on cytosine”.

Assay in all cases: DAPPL (digital affinity profiling via proximity ligation, sequencing); 10 mM Tris-HCl pH 7.5, 50 mM NaCl, 1 mM DTT, 4% glycerol, room temperature, 30 min; GST-TFs on glutathione beads, 16-mer random dsDNA library, 0.1% formaldehyde crosslink after washing; high values mean tight binding
For one assay, the target named is T1, FEV (Homo sapiens, UniProt Q99581 1-238).
T1 sequence: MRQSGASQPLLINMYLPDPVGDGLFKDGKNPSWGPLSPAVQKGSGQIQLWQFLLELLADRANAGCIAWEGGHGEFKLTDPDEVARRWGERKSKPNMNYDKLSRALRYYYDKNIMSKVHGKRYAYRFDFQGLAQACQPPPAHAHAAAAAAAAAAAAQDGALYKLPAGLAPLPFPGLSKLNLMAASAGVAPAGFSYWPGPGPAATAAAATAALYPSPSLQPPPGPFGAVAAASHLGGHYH
Particulars: protein: recombinant; tags: N-terminal GST; dsDNA, one strand shown. The method, boiled down:
(§1)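 Yeast served to express human transcription factors as GST fusions, which were then captured on glutathione beads and labelled with DNA barcodes. Pooled with a tag-only sample, they were incubated with 200 nmole of a 16-mer random double-stranded DNA library for 30 min at room temperature in Tris/NaCl/DTT/glycerol buffer, washed, crosslinked with 0.1% formaldehyde, ligated by proximity, amplified by PCR and sequenced. Dividing each hexamer's read frequency for a factor by its frequency for the tag-only sample gives the binding signal.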

The target of the next assay is ETV5 (Homo sapiens, UniProt P41161 1-510). The following applies: protein: recombinant; tags: N-terminal GST; dsDNA, one strand shown. The essentials: as §1
The next assay has as its target HSF1 (Homo sapiens, UniProt Q00613 1-529). The following applies: protein: recombinant; tags: N-terminal GST; chain copies: 3; dsDNA, one strand shown. The method, boiled down: as §1
The target of a further assay is T2, SPIC (Homo sapiens, UniProt Q8N5J4 1-248).
T2 sequence: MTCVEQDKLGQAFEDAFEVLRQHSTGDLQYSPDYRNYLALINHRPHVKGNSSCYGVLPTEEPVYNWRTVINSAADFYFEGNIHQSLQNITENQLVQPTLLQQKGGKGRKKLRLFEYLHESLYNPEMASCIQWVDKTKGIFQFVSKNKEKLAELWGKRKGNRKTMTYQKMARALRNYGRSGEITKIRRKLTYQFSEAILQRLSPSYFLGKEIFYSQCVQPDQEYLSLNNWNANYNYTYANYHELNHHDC
Particulars: protein: recombinant; tags: N-terminal GST; dsDNA, one strand shown. The method, boiled down:
as §1

In the next assay the target is ELF4 (Homo sapiens, UniProt Q99607 1-663). Particulars: protein: recombinant; tags: N-terminal GST; dsDNA, one strand shown. The essentials:
as §1

Another assay has as its target T3, ELK4 (Homo sapiens, UniProt P28324-2 1-405).
T3 sequence: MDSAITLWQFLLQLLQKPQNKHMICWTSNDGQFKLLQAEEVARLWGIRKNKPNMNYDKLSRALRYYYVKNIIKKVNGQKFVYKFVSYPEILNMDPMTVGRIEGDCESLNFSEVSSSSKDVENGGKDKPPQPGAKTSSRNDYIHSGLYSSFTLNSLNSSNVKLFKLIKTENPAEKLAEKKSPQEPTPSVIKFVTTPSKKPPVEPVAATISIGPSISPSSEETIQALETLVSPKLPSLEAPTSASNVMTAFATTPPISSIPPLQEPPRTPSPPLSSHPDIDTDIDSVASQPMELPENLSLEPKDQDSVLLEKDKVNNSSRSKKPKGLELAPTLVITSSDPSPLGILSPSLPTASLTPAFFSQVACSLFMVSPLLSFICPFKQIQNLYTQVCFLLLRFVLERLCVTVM
The following applies: protein: recombinant; tags: N-terminal GST; dsDNA, one strand shown. The method, boiled down:
as §1

In the next assay the target is T4, ETV2 (Homo sapiens, UniProt O00321 1-342).
T4 sequence: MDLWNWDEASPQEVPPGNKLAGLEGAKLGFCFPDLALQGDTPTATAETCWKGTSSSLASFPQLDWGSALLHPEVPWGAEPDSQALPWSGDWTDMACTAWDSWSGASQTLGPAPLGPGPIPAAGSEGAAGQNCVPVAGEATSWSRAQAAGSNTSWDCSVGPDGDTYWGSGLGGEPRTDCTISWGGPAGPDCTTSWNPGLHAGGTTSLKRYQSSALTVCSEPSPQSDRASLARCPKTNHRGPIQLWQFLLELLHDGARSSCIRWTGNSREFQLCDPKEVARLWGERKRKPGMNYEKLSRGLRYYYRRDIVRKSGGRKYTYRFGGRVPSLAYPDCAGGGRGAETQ
The following applies: protein: recombinant; tags: N-terminal GST; dsDNA, one strand shown. The method, boiled down: as §1

The next assay concerns the target T5, ELF3 (Homo sapiens, UniProt P78545 1-371).
T5 sequence: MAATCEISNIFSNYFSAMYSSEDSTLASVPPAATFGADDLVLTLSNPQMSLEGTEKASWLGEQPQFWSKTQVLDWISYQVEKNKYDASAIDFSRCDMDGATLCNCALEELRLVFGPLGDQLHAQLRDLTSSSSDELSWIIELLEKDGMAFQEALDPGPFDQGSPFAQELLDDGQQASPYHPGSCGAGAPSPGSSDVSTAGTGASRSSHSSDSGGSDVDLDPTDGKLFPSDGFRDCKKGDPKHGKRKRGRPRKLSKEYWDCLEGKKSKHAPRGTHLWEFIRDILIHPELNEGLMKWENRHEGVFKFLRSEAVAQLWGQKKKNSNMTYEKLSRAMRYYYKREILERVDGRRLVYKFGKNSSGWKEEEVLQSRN
The following applies: protein: recombinant; tags: N-terminal GST; dsDNA, one strand shown. The essentials: as §1

Another assay deals with CRX (Homo sapiens, UniProt O43186 1-299). The following applies: protein: recombinant; tags: N-terminal GST; dsDNA, one strand shown. The method, boiled down:
as §1

Another assay deals with ETV1 (Homo sapiens, UniProt P50549 1-477). The following applies: protein: recombinant; tags: N-terminal GST; dsDNA, one strand shown. The method, boiled down: as §1
Another assay concerns the target T6, ERF (Homo sapiens, UniProt P50548 1-548).
T6 sequence: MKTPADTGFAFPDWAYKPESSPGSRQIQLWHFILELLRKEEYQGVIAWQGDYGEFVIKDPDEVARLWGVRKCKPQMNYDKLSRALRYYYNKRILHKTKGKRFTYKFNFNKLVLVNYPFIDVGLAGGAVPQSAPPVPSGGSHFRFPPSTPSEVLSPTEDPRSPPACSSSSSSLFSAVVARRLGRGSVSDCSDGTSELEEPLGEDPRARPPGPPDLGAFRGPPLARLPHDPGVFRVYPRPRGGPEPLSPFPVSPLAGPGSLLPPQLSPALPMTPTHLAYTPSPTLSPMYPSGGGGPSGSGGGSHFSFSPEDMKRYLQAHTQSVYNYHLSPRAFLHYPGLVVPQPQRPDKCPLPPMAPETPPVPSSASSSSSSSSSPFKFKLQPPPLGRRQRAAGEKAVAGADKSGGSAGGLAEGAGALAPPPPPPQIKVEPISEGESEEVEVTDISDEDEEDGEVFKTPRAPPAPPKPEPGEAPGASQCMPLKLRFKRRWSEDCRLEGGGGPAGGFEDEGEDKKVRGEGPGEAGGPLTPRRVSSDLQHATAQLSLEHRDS
The following applies: protein: recombinant; tags: N-terminal GST; dsDNA, one strand shown. The essentials: as §1

In a further assay the target is T7, ETV3L (Homo sapiens, UniProt Q6ZN32 1-361).
T7 sequence: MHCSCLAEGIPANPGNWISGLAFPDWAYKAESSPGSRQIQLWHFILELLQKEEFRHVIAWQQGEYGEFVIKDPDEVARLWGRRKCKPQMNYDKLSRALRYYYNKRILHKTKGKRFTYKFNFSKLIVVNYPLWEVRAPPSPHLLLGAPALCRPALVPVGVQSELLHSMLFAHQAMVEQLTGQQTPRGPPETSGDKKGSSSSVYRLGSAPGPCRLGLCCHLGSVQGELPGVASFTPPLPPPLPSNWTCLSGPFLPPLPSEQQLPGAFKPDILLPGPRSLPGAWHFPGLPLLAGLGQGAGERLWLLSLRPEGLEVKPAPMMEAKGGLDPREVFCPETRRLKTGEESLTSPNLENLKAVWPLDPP
Particulars: protein: recombinant; tags: N-terminal GST; dsDNA, one strand shown. The essentials:
as §1

Another assay addresses T8, ETS2 (Homo sapiens, UniProt P15036 1-469).
T8 sequence: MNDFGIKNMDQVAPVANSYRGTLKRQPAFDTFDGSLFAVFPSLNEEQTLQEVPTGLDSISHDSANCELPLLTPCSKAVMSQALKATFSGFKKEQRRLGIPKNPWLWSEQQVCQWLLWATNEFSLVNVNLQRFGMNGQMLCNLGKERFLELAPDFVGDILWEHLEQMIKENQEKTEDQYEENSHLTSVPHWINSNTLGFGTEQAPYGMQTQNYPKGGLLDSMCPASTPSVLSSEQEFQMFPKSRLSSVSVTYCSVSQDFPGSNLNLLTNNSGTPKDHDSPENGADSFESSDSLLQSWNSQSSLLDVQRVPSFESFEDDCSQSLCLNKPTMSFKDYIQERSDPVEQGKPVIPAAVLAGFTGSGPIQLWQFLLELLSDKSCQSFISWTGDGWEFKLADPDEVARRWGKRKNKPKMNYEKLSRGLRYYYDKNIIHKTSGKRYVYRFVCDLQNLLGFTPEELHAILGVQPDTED
Particulars: protein: recombinant; tags: N-terminal GST; dsDNA, one strand shown. The method, boiled down: as §1

The target in the next assay is T9, SPDEF (Homo sapiens, UniProt O95238 1-335).
T9 sequence: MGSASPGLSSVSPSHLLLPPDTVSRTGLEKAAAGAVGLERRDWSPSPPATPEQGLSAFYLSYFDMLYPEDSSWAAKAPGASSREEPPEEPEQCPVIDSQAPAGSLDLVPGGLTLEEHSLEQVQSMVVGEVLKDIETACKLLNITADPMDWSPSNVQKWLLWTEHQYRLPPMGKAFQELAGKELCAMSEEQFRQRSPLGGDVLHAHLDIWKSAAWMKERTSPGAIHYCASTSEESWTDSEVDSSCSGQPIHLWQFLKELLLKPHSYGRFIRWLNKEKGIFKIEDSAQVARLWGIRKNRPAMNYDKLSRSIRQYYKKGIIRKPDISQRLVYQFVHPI
The following applies: protein: recombinant; tags: N-terminal GST; dsDNA, one strand shown. The method, boiled down:
as §1

In a further assay the target is T10, ETV7 (Homo sapiens, UniProt Q9Y603 1-341).
T10 sequence: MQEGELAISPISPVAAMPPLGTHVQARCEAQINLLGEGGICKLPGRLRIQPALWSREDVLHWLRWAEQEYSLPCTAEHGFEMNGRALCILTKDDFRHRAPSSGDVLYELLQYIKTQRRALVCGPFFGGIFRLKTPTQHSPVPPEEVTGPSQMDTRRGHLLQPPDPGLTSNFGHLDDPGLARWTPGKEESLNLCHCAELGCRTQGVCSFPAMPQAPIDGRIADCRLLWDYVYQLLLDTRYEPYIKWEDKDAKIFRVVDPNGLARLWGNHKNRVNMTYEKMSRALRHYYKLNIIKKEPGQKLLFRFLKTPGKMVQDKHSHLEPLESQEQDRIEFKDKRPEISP
Particulars: protein: recombinant; tags: N-terminal GST; dsDNA, one strand shown. The method, boiled down: as §1

A further assay addresses T11, ELF5 (Homo sapiens, UniProt Q9UKW6-2 1-255).
T11 sequence: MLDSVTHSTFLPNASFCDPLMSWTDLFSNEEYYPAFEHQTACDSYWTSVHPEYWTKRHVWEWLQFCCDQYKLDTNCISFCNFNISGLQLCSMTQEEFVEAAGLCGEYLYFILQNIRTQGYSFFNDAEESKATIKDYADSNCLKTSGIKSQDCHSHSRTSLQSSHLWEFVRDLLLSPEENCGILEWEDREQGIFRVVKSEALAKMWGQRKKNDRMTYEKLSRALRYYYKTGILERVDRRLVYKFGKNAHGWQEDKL
Particulars: protein: recombinant; tags: N-terminal GST; dsDNA, one strand shown. The method, boiled down: as §1

The target in another assay is T12, ETV3 (Homo sapiens, UniProt P41162-2 1-143).
T12 sequence: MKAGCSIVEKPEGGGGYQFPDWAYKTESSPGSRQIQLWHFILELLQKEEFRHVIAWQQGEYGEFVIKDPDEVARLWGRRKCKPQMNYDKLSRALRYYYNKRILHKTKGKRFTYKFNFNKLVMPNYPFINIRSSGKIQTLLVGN
Particulars: protein: recombinant; tags: N-terminal GST; dsDNA, one strand shown. The essentials: as §1

The next assay deals with ETV6 (Homo sapiens, UniProt P41212 1-452). The following applies: protein: recombinant; tags: N-terminal GST; dsDNA, one strand shown. The method, boiled down: as §1
Chain of ETV6 (P41212 whole entry): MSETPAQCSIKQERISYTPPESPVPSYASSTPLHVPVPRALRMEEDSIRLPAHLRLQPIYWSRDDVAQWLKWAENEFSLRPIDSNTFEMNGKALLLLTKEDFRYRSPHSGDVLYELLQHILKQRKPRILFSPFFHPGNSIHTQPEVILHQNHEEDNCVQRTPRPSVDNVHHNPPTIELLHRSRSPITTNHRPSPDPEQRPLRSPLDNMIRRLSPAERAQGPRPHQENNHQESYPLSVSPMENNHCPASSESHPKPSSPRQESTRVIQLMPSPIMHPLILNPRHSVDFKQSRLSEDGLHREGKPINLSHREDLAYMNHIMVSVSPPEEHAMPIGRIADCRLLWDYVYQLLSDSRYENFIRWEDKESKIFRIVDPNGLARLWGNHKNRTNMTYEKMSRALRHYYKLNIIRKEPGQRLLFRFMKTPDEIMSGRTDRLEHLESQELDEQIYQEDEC

Chain of ELF4 (Q99607 whole entry): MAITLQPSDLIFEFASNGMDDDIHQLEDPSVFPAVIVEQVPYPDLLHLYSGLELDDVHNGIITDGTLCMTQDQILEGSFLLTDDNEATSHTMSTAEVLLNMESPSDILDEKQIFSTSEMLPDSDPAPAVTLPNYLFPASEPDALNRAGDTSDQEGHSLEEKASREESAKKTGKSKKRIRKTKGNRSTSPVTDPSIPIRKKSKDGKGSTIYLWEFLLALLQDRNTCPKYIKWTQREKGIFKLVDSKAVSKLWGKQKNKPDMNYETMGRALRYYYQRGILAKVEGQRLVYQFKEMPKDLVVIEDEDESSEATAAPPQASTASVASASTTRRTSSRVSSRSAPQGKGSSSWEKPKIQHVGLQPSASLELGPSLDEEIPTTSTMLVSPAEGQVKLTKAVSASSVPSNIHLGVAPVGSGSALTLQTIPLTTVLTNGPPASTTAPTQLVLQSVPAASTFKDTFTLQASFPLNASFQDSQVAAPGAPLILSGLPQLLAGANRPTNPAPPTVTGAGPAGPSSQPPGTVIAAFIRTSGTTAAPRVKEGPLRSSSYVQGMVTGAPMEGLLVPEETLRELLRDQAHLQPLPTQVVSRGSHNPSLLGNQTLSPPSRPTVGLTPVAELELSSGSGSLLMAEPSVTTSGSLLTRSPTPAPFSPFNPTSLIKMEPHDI
Chain of ETV1 (P50549 whole entry): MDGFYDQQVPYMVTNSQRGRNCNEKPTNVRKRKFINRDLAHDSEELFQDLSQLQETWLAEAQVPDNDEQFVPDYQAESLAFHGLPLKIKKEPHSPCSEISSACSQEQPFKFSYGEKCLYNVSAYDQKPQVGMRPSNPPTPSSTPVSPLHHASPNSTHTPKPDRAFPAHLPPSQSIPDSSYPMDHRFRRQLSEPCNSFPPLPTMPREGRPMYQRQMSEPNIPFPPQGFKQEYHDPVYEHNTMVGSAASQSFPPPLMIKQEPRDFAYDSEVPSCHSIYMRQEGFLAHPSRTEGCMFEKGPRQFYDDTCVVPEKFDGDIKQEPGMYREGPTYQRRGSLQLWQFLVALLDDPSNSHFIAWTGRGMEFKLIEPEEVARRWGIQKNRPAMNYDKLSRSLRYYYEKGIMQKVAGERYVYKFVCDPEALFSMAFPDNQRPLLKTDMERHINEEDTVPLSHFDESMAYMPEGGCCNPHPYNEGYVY
Chain of CRX (O43186 whole entry): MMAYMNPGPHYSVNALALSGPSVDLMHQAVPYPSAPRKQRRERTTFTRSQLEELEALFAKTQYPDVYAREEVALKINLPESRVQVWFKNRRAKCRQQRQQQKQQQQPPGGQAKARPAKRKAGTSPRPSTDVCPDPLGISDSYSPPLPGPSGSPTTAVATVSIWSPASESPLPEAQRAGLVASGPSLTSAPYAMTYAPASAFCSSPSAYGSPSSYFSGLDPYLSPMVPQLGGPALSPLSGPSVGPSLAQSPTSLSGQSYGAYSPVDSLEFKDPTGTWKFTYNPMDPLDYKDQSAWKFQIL
Chain of HSF1 (Q00613 whole entry): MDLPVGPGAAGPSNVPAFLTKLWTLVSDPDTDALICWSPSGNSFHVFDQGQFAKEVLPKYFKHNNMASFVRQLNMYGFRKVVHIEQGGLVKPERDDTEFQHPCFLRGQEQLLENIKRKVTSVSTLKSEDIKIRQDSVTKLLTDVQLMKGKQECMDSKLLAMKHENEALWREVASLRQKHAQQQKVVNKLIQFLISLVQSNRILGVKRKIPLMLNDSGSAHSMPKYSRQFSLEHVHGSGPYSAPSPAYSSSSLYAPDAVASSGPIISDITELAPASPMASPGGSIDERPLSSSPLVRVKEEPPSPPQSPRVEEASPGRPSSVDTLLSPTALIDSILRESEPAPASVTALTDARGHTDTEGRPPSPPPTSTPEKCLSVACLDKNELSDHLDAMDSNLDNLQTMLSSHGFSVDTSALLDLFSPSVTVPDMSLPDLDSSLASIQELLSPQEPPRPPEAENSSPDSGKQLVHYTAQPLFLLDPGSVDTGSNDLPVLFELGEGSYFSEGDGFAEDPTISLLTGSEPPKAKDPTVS
Chain of ETV5 (P41161 whole entry): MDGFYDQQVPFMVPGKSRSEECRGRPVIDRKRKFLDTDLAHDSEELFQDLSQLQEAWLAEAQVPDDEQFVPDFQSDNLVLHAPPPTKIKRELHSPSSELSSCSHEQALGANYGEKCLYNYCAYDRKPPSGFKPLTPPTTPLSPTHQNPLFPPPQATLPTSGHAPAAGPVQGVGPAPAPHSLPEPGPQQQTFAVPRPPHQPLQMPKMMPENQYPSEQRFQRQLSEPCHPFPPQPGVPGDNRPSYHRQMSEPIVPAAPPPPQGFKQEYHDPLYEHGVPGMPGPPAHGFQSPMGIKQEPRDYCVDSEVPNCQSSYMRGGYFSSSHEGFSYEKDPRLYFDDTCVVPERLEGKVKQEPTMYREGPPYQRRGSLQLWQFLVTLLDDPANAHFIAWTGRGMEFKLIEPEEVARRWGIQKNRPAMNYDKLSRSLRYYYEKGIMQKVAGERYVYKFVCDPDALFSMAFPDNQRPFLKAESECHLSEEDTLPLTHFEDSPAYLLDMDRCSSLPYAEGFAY

For TGTGCT, the binding signal in the assay with FEV is 1.25 fold enrichment (6-mer frequency, TF over GST control); with ETV5, 1.18 fold enrichment (6-mer frequency, TF over GST control); with HSF1, 1.15 fold enrichment (6-mer frequency, TF over GST control); with SPIC it was 1.35 fold enrichment (6-mer frequency, TF over GST control); with ELF4 it was 1.17 fold enrichment (6-mer frequency, TF over GST control); with ELK4 it was 1.17 fold enrichment (6-mer frequency, TF over GST control). Also, the binding signal with ETV2 was 1.21 fold enrichment (6-mer frequency, TF over GST control); in the assay with ELF3 it was 1.27 fold enrichment (6-mer frequency, TF over GST control); with CRX, 1.1 fold enrichment (6-mer frequency, TF over GST control); with ETV1, 1.18 fold enrichment (6-mer frequency, TF over GST control); with ERF, 1.19 fold enrichment (6-mer frequency, TF over GST control); with ETV3L, 1.12 fold enrichment (6-mer frequency, TF over GST control). In addition, the binding signal is 1.12 fold enrichment (6-mer frequency, TF over GST control) with ETS2; 1.31 fold enrichment (6-mer frequency, TF over GST control) in the assay with SPDEF; 1.18 fold enrichment (6-mer frequency, TF over GST control) with ETV7; 1.15 fold enrichment (6-mer frequency, TF over GST control) in the assay with ELF5; 1.18 fold enrichment (6-mer frequency, TF over GST control) in the assay with ETV3; 1.22 fold enrichment (6-mer frequency, TF over GST control) in the assay with ETV6.
